Article PMC7862700, “An all-to-all approach to the identification of sequence-specific readers for epigenetic DNA modifications on cytosine”

Key:
Test in all cases: DAPPL (digital affinity profiling via proximity ligation, sequencing); 10 mM Tris-HCl pH 7.5, 50 mM NaCl, 1 mM DTT, 4% glycerol, room temperature, 30 min; GST-TFs on glutathione beads, 16-mer random dsDNA library, 0.1% formaldehyde crosslink after washing; high values mean tight binding
FLI1 = biological target: T1, FLI1 (Homo sapiens, UniProt Q01543 1-452); conditions: protein: recombinant; tags: N-terminal GST; dsDNA, one strand shown
T1 sequence: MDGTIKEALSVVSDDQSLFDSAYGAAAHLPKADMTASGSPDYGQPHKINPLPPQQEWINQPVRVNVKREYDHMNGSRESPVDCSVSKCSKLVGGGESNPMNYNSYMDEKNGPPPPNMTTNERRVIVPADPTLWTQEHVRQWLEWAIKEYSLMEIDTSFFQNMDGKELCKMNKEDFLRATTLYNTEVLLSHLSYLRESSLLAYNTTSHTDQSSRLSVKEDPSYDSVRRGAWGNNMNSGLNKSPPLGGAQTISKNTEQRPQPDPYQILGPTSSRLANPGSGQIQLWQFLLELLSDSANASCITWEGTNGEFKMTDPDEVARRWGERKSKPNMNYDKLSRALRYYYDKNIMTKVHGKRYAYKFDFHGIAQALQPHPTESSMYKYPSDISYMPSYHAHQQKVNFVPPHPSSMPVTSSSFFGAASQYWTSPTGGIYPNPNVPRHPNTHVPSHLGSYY
How it was run: (§1)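 Human transcription factors fused to GST were expressed in yeast, captured on glutathione beads, given DNA barcodes and pooled with a GST-only negative control. Pools were incubated with 200 nmole of a 16-mer random double-stranded DNA library in Tris/NaCl/DTT/glycerol buffer at room temperature for 30 min. They were then washed, crosslinked with 0.1% formaldehyde, proximity-ligated (BsaI/T4 ligase, 1 h, 37 °C), PCR-amplified and sequenced on an Illumina NextSeq500. Binding signal is each 6-mer's read frequency for a factor divided by its frequency for the GST control.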

ELK1 = biological target: T2, ELK1 (Homo sapiens, UniProt P19419 1-428); conditions: protein: recombinant; tags: N-terminal GST; dsDNA, one strand shown
T2 sequence: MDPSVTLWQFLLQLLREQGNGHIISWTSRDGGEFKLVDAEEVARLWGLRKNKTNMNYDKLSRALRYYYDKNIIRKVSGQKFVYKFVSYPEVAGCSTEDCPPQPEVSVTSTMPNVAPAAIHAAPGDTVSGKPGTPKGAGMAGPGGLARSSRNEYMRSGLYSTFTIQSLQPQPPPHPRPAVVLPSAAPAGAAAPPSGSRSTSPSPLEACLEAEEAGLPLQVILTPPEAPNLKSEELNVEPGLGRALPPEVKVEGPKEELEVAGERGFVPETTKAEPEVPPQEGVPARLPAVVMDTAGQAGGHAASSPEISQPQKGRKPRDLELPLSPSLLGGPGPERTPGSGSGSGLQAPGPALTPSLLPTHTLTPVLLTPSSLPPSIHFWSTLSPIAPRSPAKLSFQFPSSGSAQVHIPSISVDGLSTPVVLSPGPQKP
How it was run: as §1

GABPA = biological target: T3, GABPA (Homo sapiens, UniProt Q06546 1-454); conditions: protein: recombinant; tags: N-terminal GST; dsDNA, one strand shown
T3 sequence: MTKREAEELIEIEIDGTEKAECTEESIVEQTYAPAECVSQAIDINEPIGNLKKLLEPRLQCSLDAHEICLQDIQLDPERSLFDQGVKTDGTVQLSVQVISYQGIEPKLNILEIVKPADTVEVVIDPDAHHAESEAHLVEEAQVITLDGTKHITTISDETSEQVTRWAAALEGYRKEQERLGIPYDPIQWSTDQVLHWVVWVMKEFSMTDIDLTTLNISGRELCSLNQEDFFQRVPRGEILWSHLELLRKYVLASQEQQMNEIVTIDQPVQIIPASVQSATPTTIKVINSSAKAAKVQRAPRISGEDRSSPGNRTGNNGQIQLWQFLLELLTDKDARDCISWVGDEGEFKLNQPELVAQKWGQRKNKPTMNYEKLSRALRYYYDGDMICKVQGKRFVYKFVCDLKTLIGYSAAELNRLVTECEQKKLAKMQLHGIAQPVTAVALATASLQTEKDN
How it was run: as §1

ERG = biological target: T4, ERG (Homo sapiens, UniProt P11308 1-479); conditions: protein: recombinant; tags: N-terminal GST; dsDNA, one strand shown
T4 sequence: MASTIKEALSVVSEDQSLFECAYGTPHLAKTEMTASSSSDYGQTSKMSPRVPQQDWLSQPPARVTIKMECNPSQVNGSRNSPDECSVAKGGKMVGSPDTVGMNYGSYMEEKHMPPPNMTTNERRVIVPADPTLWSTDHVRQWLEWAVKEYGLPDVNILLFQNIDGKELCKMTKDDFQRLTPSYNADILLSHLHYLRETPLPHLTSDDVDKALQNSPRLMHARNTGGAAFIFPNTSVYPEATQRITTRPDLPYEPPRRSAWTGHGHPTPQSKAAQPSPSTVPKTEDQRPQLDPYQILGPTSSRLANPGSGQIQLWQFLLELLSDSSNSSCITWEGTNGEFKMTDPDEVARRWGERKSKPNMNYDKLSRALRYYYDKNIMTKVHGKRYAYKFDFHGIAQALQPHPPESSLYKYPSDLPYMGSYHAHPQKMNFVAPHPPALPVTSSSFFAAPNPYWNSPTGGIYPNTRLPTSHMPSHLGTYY
How it was run: as §1

ELF1 = ELF1 (Homo sapiens, UniProt P32519 1-619); conditions: protein: recombinant; tags: N-terminal GST; dsDNA, one strand shown
Chain of ELF1 (P32519 whole entry): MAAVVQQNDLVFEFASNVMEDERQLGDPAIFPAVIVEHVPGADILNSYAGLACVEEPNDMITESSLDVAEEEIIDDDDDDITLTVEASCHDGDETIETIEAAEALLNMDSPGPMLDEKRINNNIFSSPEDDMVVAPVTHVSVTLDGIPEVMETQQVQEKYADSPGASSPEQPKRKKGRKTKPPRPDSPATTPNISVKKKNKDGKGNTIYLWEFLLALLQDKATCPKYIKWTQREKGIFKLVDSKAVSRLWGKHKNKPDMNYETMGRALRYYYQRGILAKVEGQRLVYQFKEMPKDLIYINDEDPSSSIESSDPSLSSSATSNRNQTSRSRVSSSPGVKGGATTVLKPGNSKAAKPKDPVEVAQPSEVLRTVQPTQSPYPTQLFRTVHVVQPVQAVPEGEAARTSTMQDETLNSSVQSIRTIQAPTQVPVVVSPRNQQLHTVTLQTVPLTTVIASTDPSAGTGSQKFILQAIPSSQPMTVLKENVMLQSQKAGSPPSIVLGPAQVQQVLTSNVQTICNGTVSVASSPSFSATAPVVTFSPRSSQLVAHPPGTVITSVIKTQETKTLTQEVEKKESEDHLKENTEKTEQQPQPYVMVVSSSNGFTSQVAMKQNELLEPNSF
How it was run: as §1

EHF = biological target: T5, EHF (Homo sapiens, UniProt Q9NZC4 1-300); conditions: protein: recombinant; tags: N-terminal GST; dsDNA, one strand shown
T5 sequence: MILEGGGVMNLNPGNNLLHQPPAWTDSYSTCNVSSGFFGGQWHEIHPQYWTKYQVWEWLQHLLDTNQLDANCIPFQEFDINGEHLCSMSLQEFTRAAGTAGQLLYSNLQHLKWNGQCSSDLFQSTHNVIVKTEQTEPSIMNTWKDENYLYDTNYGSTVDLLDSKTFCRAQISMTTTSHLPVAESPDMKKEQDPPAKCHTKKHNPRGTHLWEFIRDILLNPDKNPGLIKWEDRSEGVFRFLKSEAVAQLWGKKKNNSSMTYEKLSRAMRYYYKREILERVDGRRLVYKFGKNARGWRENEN
How it was run: as §1

SPI1 = SPI1 (Homo sapiens, UniProt P17947 1-270); conditions: protein: recombinant; tags: N-terminal GST; dsDNA, one strand shown
How it was run: as §1

SPIB = SPIB (Homo sapiens, UniProt Q01892 1-262); conditions: protein: recombinant; tags: N-terminal GST; dsDNA, one strand shown
Chain of SPIB (Q01892 whole entry): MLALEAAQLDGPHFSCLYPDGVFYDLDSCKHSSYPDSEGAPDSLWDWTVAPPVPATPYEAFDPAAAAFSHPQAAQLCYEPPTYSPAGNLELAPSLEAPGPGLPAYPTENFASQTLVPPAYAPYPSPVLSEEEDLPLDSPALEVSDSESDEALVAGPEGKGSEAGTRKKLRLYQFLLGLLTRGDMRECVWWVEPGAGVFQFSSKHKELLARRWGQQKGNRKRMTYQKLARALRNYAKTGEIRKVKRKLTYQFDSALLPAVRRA
How it was run: as §1

ELK3 = biological target: T6, ELK3 (Homo sapiens, UniProt P41970 1-407); conditions: protein: recombinant; tags: N-terminal GST; dsDNA, one strand shown
T6 sequence: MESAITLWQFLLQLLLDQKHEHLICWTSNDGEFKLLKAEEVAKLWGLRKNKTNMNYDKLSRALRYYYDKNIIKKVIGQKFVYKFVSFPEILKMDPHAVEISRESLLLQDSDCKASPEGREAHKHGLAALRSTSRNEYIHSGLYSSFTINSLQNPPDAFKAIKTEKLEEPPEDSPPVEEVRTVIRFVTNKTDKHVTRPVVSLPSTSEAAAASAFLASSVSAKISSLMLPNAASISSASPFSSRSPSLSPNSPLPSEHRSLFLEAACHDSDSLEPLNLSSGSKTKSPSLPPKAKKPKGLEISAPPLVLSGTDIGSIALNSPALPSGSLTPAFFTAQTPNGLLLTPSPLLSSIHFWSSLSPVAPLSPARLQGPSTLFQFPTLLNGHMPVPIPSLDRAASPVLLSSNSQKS
How it was run: as §1

FEV = biological target: T7, FEV (Homo sapiens, UniProt Q99581 1-238); conditions: protein: recombinant; tags: N-terminal GST; dsDNA, one strand shown
T7 sequence: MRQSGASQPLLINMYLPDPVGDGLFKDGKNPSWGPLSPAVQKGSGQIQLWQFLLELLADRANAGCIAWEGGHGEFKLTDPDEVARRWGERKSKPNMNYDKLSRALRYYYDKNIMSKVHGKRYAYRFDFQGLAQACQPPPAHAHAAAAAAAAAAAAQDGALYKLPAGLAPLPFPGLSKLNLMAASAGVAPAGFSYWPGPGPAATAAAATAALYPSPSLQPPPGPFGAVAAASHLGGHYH
How it was run: as §1

ETV5 = ETV5 (Homo sapiens, UniProt P41161 1-510); conditions: protein: recombinant; tags: N-terminal GST; dsDNA, one strand shown
Chain of ETV5 (P41161 whole entry): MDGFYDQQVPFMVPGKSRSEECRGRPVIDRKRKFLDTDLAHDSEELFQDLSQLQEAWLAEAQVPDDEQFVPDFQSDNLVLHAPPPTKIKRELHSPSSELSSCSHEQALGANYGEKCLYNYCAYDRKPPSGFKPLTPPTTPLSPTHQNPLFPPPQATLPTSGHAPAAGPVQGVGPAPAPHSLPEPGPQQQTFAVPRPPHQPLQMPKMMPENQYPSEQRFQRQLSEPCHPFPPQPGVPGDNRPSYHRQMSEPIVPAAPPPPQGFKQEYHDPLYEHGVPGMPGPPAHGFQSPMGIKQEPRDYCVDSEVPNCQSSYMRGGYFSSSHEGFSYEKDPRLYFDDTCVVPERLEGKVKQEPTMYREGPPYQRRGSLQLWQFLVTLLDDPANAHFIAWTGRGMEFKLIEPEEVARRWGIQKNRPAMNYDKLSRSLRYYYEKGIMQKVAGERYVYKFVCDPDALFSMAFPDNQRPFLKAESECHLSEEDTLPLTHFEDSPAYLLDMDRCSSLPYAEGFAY
How it was run: as §1

HSF1 = HSF1 (Homo sapiens, UniProt Q00613 1-529); conditions: protein: recombinant; tags: N-terminal GST; chain copies: 3; dsDNA, one strand shown
Chain of HSF1 (Q00613 whole entry): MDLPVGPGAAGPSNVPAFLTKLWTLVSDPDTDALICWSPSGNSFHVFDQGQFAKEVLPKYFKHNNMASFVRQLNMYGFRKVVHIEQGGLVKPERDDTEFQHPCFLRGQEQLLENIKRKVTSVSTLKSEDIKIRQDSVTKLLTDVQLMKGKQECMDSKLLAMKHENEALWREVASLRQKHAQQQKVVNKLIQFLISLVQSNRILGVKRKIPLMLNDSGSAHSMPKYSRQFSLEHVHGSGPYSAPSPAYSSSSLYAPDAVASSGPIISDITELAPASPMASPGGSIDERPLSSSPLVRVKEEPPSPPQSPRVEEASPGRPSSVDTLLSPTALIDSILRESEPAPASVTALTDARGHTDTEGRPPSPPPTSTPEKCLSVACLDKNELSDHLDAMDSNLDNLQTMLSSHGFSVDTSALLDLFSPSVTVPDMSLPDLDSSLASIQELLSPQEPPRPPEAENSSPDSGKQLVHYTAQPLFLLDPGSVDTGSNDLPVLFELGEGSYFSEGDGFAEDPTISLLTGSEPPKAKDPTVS
How it was run: as §1

SPIC = biological target: T8, SPIC (Homo sapiens, UniProt Q8N5J4 1-248); conditions: protein: recombinant; tags: N-terminal GST; dsDNA, one strand shown
T8 sequence: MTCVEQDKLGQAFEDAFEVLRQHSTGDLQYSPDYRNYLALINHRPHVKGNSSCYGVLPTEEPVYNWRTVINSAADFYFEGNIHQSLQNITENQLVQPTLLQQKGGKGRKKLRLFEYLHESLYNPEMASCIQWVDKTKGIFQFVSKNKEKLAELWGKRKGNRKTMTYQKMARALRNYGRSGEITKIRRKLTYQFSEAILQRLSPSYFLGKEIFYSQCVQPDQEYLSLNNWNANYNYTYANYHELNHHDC
How it was run: as §1

ELF4 = ELF4 (Homo sapiens, UniProt Q99607 1-663); conditions: protein: recombinant; tags: N-terminal GST; dsDNA, one strand shown
Chain of ELF4 (Q99607 whole entry): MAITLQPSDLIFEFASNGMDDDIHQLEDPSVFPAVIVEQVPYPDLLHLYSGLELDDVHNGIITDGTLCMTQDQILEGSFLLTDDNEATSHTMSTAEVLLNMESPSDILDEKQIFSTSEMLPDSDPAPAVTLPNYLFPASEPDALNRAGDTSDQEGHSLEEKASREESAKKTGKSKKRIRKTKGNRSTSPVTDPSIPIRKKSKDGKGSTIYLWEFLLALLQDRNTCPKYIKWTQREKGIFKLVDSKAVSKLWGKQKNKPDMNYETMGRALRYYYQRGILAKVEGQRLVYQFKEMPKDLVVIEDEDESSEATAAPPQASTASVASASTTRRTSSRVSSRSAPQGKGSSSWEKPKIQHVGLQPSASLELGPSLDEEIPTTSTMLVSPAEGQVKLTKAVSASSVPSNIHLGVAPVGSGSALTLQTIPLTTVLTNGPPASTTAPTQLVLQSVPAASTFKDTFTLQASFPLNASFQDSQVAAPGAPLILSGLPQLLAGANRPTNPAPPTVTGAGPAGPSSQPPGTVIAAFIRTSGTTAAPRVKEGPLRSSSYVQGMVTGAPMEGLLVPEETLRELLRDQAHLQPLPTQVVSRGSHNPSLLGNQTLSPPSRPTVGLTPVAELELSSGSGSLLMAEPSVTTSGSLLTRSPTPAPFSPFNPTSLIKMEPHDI
How it was run: as §1

ELK4 = biological target: T9, ELK4 (Homo sapiens, UniProt P28324-2 1-405); conditions: protein: recombinant; tags: N-terminal GST; dsDNA, one strand shown
T9 sequence: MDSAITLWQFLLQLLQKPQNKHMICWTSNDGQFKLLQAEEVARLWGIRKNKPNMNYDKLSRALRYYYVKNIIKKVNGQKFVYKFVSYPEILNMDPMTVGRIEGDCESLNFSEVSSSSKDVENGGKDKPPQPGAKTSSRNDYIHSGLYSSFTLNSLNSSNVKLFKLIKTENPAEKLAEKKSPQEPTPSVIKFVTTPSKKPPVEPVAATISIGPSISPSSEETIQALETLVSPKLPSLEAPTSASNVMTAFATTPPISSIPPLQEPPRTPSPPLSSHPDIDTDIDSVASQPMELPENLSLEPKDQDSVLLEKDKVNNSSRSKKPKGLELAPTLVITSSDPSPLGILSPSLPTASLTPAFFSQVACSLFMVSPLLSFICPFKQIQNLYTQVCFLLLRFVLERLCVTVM
How it was run: as §1

ETV2 = biological target: T10, ETV2 (Homo sapiens, UniProt O00321 1-342); conditions: protein: recombinant; tags: N-terminal GST; dsDNA, one strand shown
T10 sequence: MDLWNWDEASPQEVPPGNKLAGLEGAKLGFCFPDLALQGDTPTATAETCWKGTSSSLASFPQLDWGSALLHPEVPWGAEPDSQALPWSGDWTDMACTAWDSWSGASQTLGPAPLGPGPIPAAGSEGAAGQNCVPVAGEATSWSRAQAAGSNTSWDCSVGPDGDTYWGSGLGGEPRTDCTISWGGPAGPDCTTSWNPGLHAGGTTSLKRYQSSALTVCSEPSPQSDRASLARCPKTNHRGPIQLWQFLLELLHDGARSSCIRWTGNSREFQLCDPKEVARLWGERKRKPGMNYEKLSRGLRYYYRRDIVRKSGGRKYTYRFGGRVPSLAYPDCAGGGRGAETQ
How it was run: as §1

ELF3 = biological target: T11, ELF3 (Homo sapiens, UniProt P78545 1-371); conditions: protein: recombinant; tags: N-terminal GST; dsDNA, one strand shown
T11 sequence: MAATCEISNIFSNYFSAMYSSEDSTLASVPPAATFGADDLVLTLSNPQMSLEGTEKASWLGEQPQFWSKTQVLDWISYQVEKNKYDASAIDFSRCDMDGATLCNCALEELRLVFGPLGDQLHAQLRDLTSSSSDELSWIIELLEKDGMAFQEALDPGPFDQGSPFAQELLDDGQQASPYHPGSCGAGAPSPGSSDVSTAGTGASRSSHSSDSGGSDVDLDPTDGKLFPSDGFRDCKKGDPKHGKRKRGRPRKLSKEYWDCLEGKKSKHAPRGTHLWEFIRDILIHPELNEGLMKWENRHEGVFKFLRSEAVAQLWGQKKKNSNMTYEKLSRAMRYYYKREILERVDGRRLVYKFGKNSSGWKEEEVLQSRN
How it was run: as §1

CRX = CRX (Homo sapiens, UniProt O43186 1-299); conditions: protein: recombinant; tags: N-terminal GST; dsDNA, one strand shown
Chain of CRX (O43186 whole entry): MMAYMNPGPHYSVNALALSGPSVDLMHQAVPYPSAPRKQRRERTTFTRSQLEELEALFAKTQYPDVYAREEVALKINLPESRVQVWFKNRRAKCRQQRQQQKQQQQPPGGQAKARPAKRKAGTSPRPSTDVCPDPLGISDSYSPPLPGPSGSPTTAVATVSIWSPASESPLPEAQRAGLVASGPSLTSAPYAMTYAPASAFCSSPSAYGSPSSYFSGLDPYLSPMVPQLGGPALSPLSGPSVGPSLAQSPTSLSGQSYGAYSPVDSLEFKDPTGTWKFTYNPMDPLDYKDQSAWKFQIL
How it was run: as §1

ETV1 = ETV1 (Homo sapiens, UniProt P50549 1-477); conditions: protein: recombinant; tags: N-terminal GST; dsDNA, one strand shown
Chain of ETV1 (P50549 whole entry): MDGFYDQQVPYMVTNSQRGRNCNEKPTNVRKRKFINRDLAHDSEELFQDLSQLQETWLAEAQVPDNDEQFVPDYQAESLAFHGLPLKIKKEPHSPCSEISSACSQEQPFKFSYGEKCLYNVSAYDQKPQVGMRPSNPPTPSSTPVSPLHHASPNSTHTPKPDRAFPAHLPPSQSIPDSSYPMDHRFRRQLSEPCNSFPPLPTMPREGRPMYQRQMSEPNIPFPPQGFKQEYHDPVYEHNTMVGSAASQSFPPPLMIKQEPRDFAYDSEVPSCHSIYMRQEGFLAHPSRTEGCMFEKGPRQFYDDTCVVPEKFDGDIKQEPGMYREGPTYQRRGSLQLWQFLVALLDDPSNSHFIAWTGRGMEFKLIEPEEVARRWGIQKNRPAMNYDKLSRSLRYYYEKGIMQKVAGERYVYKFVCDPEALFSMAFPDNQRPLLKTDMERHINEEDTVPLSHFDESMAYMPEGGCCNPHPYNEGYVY
How it was run: as §1

## GGTCTC
FLI1
  binding signal: 2.92 fold enrichment (6-mer frequency, TF over GST control)
ELK1
  binding signal: 2.66 fold enrichment (6-mer frequency, TF over GST control)
GABPA
  binding signal: 2.5 fold enrichment (6-mer frequency, TF over GST control)
ERG
  binding signal: 2.46 fold enrichment (6-mer frequency, TF over GST control)
ELF1
  binding signal: 2.74 fold enrichment (6-mer frequency, TF over GST control)
EHF
  binding signal: 2.55 fold enrichment (6-mer frequency, TF over GST control)
SPI1
  binding signal: 2.89 fold enrichment (6-mer frequency, TF over GST control)
SPIB
  binding signal: 2.59 fold enrichment (6-mer frequency, TF over GST control)
ELK3
  binding signal: 2.2 fold enrichment (6-mer frequency, TF over GST control)
FEV
  binding signal: 2.46 fold enrichment (6-mer frequency, TF over GST control)
ETV5
  binding signal: 2.46 fold enrichment (6-mer frequency, TF over GST control)
HSF1
  binding signal: 1.44 fold enrichment (6-mer frequency, TF over GST control)
SPIC
  binding signal: 2.4 fold enrichment (6-mer frequency, TF over GST control)
ELF4
  binding signal: 2.51 fold enrichment (6-mer frequency, TF over GST control)
ELK4
  binding signal: 2.64 fold enrichment (6-mer frequency, TF over GST control)
ETV2
  binding signal: 2.18 fold enrichment (6-mer frequency, TF over GST control)
ELF3
  binding signal: 2.29 fold enrichment (6-mer frequency, TF over GST control)
CRX
  binding signal: 1.48 fold enrichment (6-mer frequency, TF over GST control)
ETV1
  binding signal: 2.58 fold enrichment (6-mer frequency, TF over GST control)
